High-throughput results (PubChem)
GPR151 activ = activates the human receptor GPR151; Q8TDV0; PathHunter beta-arrestin GPR151 cells, luminescence; activation, % at 11.2 µM; 650,000 compounds, 1% hits; in the data active = activation above about 4.9%;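 also: 0% = median of compound wells and 100% = cells with positive control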
MITF primary = human MITF inhibition, primary screen; AID 1259374; AlphaScreen MITF homodimerization, bead proximity signal; inhibition, % at 2.6 µM; 650,000 compounds, 0.91% hits; in the data active = inhibition above about 50%;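 also: 0% = vehicle wells with protein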
Target sequence (O75030 whole entry, looked up): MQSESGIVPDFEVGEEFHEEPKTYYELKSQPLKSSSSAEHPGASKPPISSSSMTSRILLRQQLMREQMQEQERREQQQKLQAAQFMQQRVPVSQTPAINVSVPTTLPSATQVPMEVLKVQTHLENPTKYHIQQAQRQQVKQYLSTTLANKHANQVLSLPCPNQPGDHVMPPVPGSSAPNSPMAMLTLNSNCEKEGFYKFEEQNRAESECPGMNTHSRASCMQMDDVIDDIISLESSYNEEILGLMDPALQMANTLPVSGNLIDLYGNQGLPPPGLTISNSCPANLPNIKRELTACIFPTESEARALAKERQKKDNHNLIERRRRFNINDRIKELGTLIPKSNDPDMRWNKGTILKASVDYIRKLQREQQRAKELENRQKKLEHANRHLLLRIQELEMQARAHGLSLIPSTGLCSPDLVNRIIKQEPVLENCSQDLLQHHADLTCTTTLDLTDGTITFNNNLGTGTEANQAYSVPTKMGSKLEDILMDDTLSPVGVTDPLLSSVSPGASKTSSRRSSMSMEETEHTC
TEAD-YAP inh = TEAD-YAP interaction inhibition. 640,000 compounds, 1.4% hits. HEK-TIYL cells, TEAD-Gal4/YAP UAS-luciferase luminescence. inhibition, % at 9.12 µM; in the data active = inhibition above about 32%;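 also: 0% = median of test compound wells and 100% = reference inhibitor wells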
FBW7 act = activators of human E3 ligase FBW7 | Q969H0 | AlphaScreen FBW7–phospho-cyclin E peptide binding, activator screen | normalized activity (activation), % at 26.1 µM | 650,000 compounds, 0.13% hits | AID 1259310; in the data active = normalized activity above about 1.9%;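 also: purified mutant Fbw7 with reduced substrate affinity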
MITF confirm = human MITF inhibition, confirmation. AID 1259372. 4,700 compounds, 16% hits. AlphaScreen MITF homodimerization, biotin/His-MITF beads. shares compounds with MITF primary. inhibition, % at 2.6 µM;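 active = inhibition above a cutoff derived from the DMSO control wells, cut at about 28% in these data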;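 also: 0% = MITF dimer wells with DMSO only; inhibitors lower the bead chemiluminescence by keeping MITF from dimerizing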
AlphaScreen intf2 = counter-screen: compounds optically interfering with AlphaScreen; shares compounds with MITF primary; LysRS AlphaScreen counterscreen, signal interference, triplicate; inhibition, % at 2.6 µM; 4,700 compounds, 7.6% hits; AID 1259376;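 active = inhibition above a cutoff derived from the DMSO control wells, cut at about 30% in these data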
An asterisk follows results filed as active; . = not tested or not shown. Only some compounds are listed: those with a hit (about 3.5% of all), similar ones and a draw of the others.

SMILES	GPR151 activ	MITF primary	TEAD-YAP inh	FBW7 act	MITF confirm	AlphaScreen intf2
COC(=O)CC1=NN(c2nc3ccccc3[nH]2)C(=O)C1	3	79*	3	-1	70*	97*
CCOCC(=O)N1CCC(Cn2cnc3cc(C)c(C)cc32)CC1	0	66*	6	0	4	16
FC(F)(F)c1ccc(Cn2cnc3c(NCCOc4ccccc4)nc(Nc4ccc(N5CCOCC5)cc4)nc32)cc1	0	8	-5	0	.	.
O=C(Cn1nc(-c2ccc3c(c2)OCCO3)ccc1=O)Nc1ccccc1-c1ccccc1	0	72*	5	0	9	10
COc1ccccc1COCC(O)CNCC1(N2CCCCC2)CCCCC1 (stereo unspecified)	2	68*	5	0	-7	-2
Cc1ccc(NC(=O)/C(=C\c2ccco2)NC(=O)c2ccccc2Br)cc1	-1	5	5	0	.	.
Cn1cc(-c2ccc3cnc(Nc4ccc(-c5ccc(N6CCOCC6)nc5)cc4)nc3c2Cl)cn1	0	2	18	0	.	.
COc1ccc(CN2CCN(C3CCC(C)CC3)CC2)cc1 (stereo unspecified)	-1	73*	1	0	-4	-8
CCCCNC(=O)c1ccccc1NC(=O)c1c(-c2ccccc2)noc1C	1	1	20	0	.	.
Cn1c(=O)c2c(ncn2CC(=O)N/N=C/c2ccccc2F)n(C)c1=O	0	-1	2	0	.	.
O=C(Nc1nc2ccccc2[nH]1)c1cccc(I)c1	0	-10	-43	0	.	.
COc1cc(CN2CCN(C3CCN(Cc4ccccc4)CC3)CC2)cc(OC)c1OC	-1	59*	3	0	-5	-2
CCOc1ccc(OCCCNCCOC)cc1	0	57*	0	0	5	11
COc1ccc(Oc2cc(OC)nc(OC)n2)c(C(=O)O)c1	1	16	1	0	.	.
CCOC(=O)N1CCN(S(=O)(=O)c2ccc(C(=O)Nc3ccc(-c4nc5ccc(C)cc5s4)cc3)cc2)CC1	0	53*	-4	0	-22	-2
c1cc(-n2cnc3c(Nc4ccc5c(c4)OCO5)nc(N4CCC(N5CCOCC5)CC4)nc32)cs1	-1	14	19	0	.	.
COC(=O)C(C(=O)OC)=C(/C=C/N(C)C)N(C)C	0	74*	-5	0	13	16
CN1CCN(C(=O)c2cc(-c3ccc(Br)cc3)on2)CC1	-1	2	-43	0	.	.
Cc1ccccc1Cn1c(C)c(CNC(C)CCc2ccccc2)c(C(=O)O)c1C (stereo unspecified)	0	17	18	0	.	.
COc1ccccc1CN1CCN(CC2CC3C=CC2C3)CC1 (stereo unspecified)	0	69*	9	0	-15	6
COc1ccc(CN2CCN(C(=O)c3ccncc3)CC2)cc1	2	75*	-1	0	4	16
CCOC(=O)c1sc(NC(=O)C(C)Sc2nnc(CNC(=O)c3cccs3)n2-c2ccc(F)cc2)c(C(=O)OCC)c1C (stereo unspecified)	-1	-9	-6	0	.	.
COc1ccccc1OCC#CCNC1CCCC1	-2	55*	-1	0	3	9
O=C(Nc1ncc([N+](=O)[O-])s1)c1cccnc1	-11	3	-24	0	.	.
COc1cccc(-n2c(=S)sc3c(=O)n(-c4ccccc4C)c(SCC(=O)Nc4ccc(N(C)C)cc4)nc32)c1	2	-3	17	0	.	.
SMILES	GPR151 activ	MITF primary	TEAD-YAP inh	FBW7 act	MITF confirm	AlphaScreen intf2
CCC(=O)Nc1c(C)n(C)n(-c2ccccc2)c1=O	1	5	6	0	.	.
COc1cccc(N(CC(=O)NC(C)(C)C)C(=O)Cn2nnc(-c3ccc(C)cc3)n2)c1	1	5	8	0	.	.
COc1cc(OC)c(OC)cc1CN1CCN(Cc2ccccc2[N+](=O)[O-])CC1	0	72*	10	0	-2	15
COc1ccc(COC(=O)C2=C(C)NC3=C(C(=O)CC(C)(C)C3)C2c2ccc(-c3ccccc3)cc2)cc1 (stereo unspecified)	-1	5	15	0	.	.
Cc1ccc(OCCN2CCN(CC(O)Cn3c4ccccc4c4ccccc43)CC2)cc1 (stereo unspecified)	0	74*	6	0	11	7
O=C(NCCN1CCOCC1)c1ccc2c(c1)NC(=O)c1ccccc1S2	2	-2	-3	0	.	.
OC(CN1CCOCC1)CN1CCN(Cc2ccc3c(c2)OCO3)CC1 (stereo unspecified)	0	76*	-1	0	7	10
Cc1n[nH]c(=O)nc1N/N=C/c1ccc(Cl)cc1	-3	37	-21	0	.	.
O=C(C1c2ccccc2Oc2ccccc21)N1CCCC(c2nc(-c3cccnc3)n[nH]2)C1 (stereo unspecified)	0	62*	-1	0	7	14
CCCN1CCN(Cc2csc(Nc3ccc(C)cc3)n2)CC1	0	61*	8	0	9	20
CSc1ccc(CN2CCN(S(=O)(=O)Cc3ccccc3)CC2)cc1	0	72*	14	0	10	13
COCCNC(=O)c1ccc2nc(N3CCOCC3)sc2c1	0	24	2	0	.	.
CCC(=O)c1ccccc1OCCCCn1cncn1	0	74*	2	0	9	20
COCCn1c(=O)n(CC(=O)N2CCCCC2)c2cccnc21	-2	-2	-6	0	.	.
N/C(=N\S(=O)(=O)c1ccc2ccccc2c1)c1ccc([N+](=O)[O-])cc1	-2	18	-2	0	.	.
CC(C)(C)NCCCOc1ccc(C(C)(C)C)cc1	0	-2	2	0	.	.
COC(=O)CN1CCN(Cc2nc3ccccc3[nH]2)CC1	-1	52*	-11	0	6	14
Cc1cnc(-c2ccc(C(=O)N3CCN(C)CC3)cc2)nc1NCCO	-1	-6	-3	0	.	.
Oc1ccc(CNc2ccccc2)c2cccnc12	0	73*	4	-1	44*	80*
OC1CCC(Nc2nccc(NCc3ccccc3)n2)CC1 (stereo unspecified)	-1	6	11	0	.	.
CCc1ccc2oc(-c3cc(N)ccc3Cl)nc2c1	-4	8	-50	0	.	.
COc1cc(OC)c(OC)cc1CN1CCN(Cc2cccnc2)CC1	-2	82*	-4	0	7	21
Cc1cnc(CNc2cc(-c3cccnc3)nc(-c3cccnc3)n2)nc1	-1	78*	6	-1	13	26
Cc1cc(Nc2ccc(Cl)c(Cl)c2)c2cccc(C)c2n1	0	12	-5	0	.	.
CSc1ccc(CN2CCOc3ccc(CN4CCN(C(C)=O)CC4)cc3C2)cc1	1	88*	37*	0	3	-2
Fc1ccc(CN2CCC(N3CCOCC3)CC2)cc1	-1	61*	2	0	-9	1
CCc1cccc(OCC(O)CNCc2cccnc2)c1 (stereo unspecified)	1	76*	3	0	-14	18
CCc1cccc(OCCCNC(C)CC)c1 (stereo unspecified)	-1	82*	12	0	14	8
COc1cc(C(=S)N2CCCCC2)ccc1OCc1ccccc1	0	-1	-25	-1	.	.
